# Measured values as given in the supplement of paper PMC11150407.
# Where a name gives a salt, the structure may show the parent alone. The whole screen tested about 2,100 compounds, of which about 180 (8.6%) showed an effect of 50% or more. Shown is part of a subset that was picked to be rich in strong results.
# System: MOLM1 and UCSD/AML1 (averaged)
# Test: cell viability relative to DMSO control (POC); higher = less growth inhibition
# Conditions: 1 µM; 72 h
# Experimental: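 Primary viability screen in the 3q26 EVI1-high AML cell lines MOLM1 and UCSD/AML1 (1.5e3 cells/well, 384-well), compounds at 1 uM for 72 h. ATP CellTiter-Glo read-out given as percent of viable cells over DMSO control (POC), averaged over duplicates. DMSO was the negative control and 5 uM etoposide the positive control. This mapping covers the MicroSource Spectrum and Selleck anticancer libraries (drug names).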
row,SMILES,cell viability
1,COc1ccc2cc([C@H](C)CO)ccc2c1,103%
2,COC(=O)C[C@H]1C(C)(C)[C@@H](O)[C@@H]2CC3=C4C=C(OC)O[C@@H](c5ccoc5)[C@]4(C)CCC3[C@@]1(C)C2=O (stereo partly drawn) [3-DEOXO-3beta-HYDROXYMEXICANOLIDE 16-ENOL ETHER],100%
3,CCOC(=O)C(Cc1ccc(O)cc1)NC(C)=O (stereo not drawn),105%
4,C/C(=C\C(=O)Nc1ccccc1C(=O)O)c1ccc2ccccc2c1,104%
5,COc1cc(C/C=C/c2ccccc2)c(OC)cc1O,93.6%
6,COc1cc(O)c(C)c(O)c1,106%
7,COc1ccc(C(=O)CC(=O)O)c2c1C=CC(C)(C)O2,99.5%
8,CC(C)=CCC/C(C)=C/CC/C(C)=C/CC/C(C)=C/CC/C(C)=C/CC/C(C)=C/CC/C(C)=C/CC/C(C)=C/CC/C(C)=C/CO,83.6%
9,O=c1c(-c2ccc(O)cc2)coc2c([C@@H]3O[C@H](CO)[C@@H](O)[C@H](O)[C@H]3O)c(O)ccc12,120%
10,CNC(=O)c1cc(COc2nnc(Nc3ccc(Cl)cc3)c3ccoc23)ccn1 [Telatinib (BAY 57-9352)],94.5%
11,CN1CCCC(n2nc(Cc3ccc(Cl)cc3)c3ccccc3c2=O)CC1 (stereo not drawn),101%
12,Clc1ccc(Nc2nnc(Cc3ccncc3)c3ccccc23)cc1 [Vatalanib dihydrochloride (PTK787)],44.6%
13,C=C(C)[C@H]1COc2cc3oc(=O)ccc3cc2O1,93.3%
14,CC(C)C[C@@H](C(=O)N[C@H](C(=O)OC1CCCC1)c1ccccc1)[C@H](O)C(=O)NO [Tosedostat (CHR2797)],77.5%
15,O=C([O-])c1ccccc1O.[Na+],102%
16,COc1ccc2[nH]c([S+]([O-])Cc3ncc(C)c(OC)c3C)nc2c1 (stereo not drawn),92.4%
17,COc1c(C)cnc(Cn2cnc3c(Cl)nc(N)nc32)c1C,4.8%
18,COc1cc(-c2coc3cc(O)c(OC)c(O)c3c2=O)cc(O)c1OC,90.5%
19,O=C(O)c1cc(=O)c2cccc(O)c2[nH]1,102%
20,C[C@H]1O[C@@H](O[C@H]2[C@@H](O)C[C@H](O[C@H]3[C@@H](O)C[C@H](O[C@H]4CC[C@@]5(C)[C@H](CC[C@@H]6[C@@H]5CC[C@]5(C)[C@@H](C7=CC(=O)OC7)CC[C@]65O)C4)O[C@@H]3C)O[C@@H]2C)C[C@H](O)[C@@H]1O,2.44%
21,C[C@H]1O[C@@H](O[C@H]2[C@@H](O)C[C@H](O[C@H]3[C@@H](O)C[C@H](O[C@H]4CC[C@@]5(C)[C@H](CC[C@@H]6[C@@H]5C[C@@H](O)[C@]5(C)[C@@H](C7=CC(=O)OC7)CC[C@]65O)C4)O[C@@H]3C)O[C@@H]2C)C[C@H](O)[C@@H]1O,3.03%
22,CO[C@H]1O[C@H](CO)C(O[C@@H]2OC(C(=O)O)[C@@H](O[C@H]3O[C@H](COS(=O)(=O)O)C(O[C@@H]4OC(C(=O)O)[C@@H](O[C@H]5O[C@H](CO)C(O[C@@H]6OC(C(=O)O)[C@@H](O[C@H]7O[C@H](COS(=O)(=O)O)C(O[C@@H]8OC(C(=O)O)=C[C@H](O)C8OS(=O)(=O)O)[C@H](O)[C@H]7NC(C)=O)[C@H](O)[C@H]6O)[C@H](O)[C@H]5NC(C)=O)[C@H](O)[C@H]4O)[C@H](O)[C@H]3NC(C)=O)[C@H](O)[C@H]2O)[C@H](O)[C@H]1NC(C)=O (stereo partly drawn),86.8%
23,COc1cc(O)c(C(C)=O)c(OC)c1,101%
24,O=C(/C=C/C(=O)Oc1ccccc1C(=O)O)Oc1ccccc1C(=O)O,110%
25,C[C@H]1C(=O)CC[C@@H]2[C@]1(C)CC[C@H]1[C@@]2(C)CC[C@@]2(C)[C@@H]3CC(C)(C)CC[C@]3(C)CC[C@]12C,113%
26,COc1cc2oc3cc(OC)c(OC)c(CC=C(C)C)c3c(=O)c2c(O)c1CC=C(C)C,99.9%

row,SMILES,cell viability
1,CCCCCC1C(=O)CCC1CC(=O)O (stereo not drawn),86.2%
2,O=C(O[C@@H]1Cc2c(O)cc(O)cc2O[C@@H]1c1cc(O)c(=O)c2c(O)c(O)cc([C@H]3Oc4cc(O)cc(O)c4C[C@H]3OC(=O)c3cc(O)c(O)c(O)c3)c2c1)c1cc(O)c(O)c(O)c1,108%
3,Cc1cc(O)c2c(c1)C(=O)c1cccc(O)c1C2=O [Chrysophanic acid (Chrysophanol)],93.8%
4,Cc1cc(O)c2c(c1)C(=O)c1cccc(O)c1C2=O,115%
5,O=C(O)c1cc(O)c(=O)c2c(O)c(O)ccc2c1,108%
6,CCC(C)C(NC)C(=O)O (stereo not drawn),118%
7,COC(=O)c1ccc2c(C(=Nc3ccc(N(C)C(=O)CN4CCN(C)CC4)cc3)c3ccccc3)c(O)[nH]c2c1 [BIBF1120 (Vargatef)],11.9%
8,CC(=O)c1ccc[nH]1,92.8%
9,C=CC(C)(O)CCC1C(=C)CC(OC(C)=O)C2C(C)(C)CCCC12C (stereo not drawn),98.6%
10,O=C1CC[C@]23/C=C/C(=O)NCCCCNCCCNC(=O)/C=C/c4ccc(c2c4)O[C@@H]3C1,97.1%
11,COC1=CC(c2cc3ccccc3[nH]2)=N/C1=C\c1[nH]c(C)cc1C [Obatoclax mesylate (GX15-070)],18.7%
12,CC1(C)O[C@H]2[C@H](O)C[C@](O)(C(N)=O)C[C@H]2O1,94.1%
13,CC1(C)[C@@H](O)CC[C@]2(C)[C@H]3C(=O)C=C4[C@H]5C[C@@](C)(C(=O)O)CC[C@]5(C)CC[C@@]4(C)[C@]3(C)CC[C@@H]12 [18alpha-GLYCYRRHETINIC ACID],95.3%
14,COc1c(O)cccc1O,97.7%
15,COc1cc(Nc2c(C#N)cnc3cc(OCCCN4CCN(C)CC4)c(OC)cc23)c(Cl)cc1Cl [Bosutinib (SKI-606)],21.3%
16,COc1cc2ncnc(Nc3ccc(F)c(Cl)c3)c2cc1OCCCN1CCOCC1 [Gefitinib (Iressa)],84.9%
17,COc1cc2c(Oc3ccc4[nH]c(C)cc4c3F)ncnc2cc1OCCCN1CCCC1 [Cediranib (AZD2171)],66.3%
18,CC(C)/C(O)=C1/C(=O)O[C@@H](c2ccoc2)[C@]2(C)C(O)[C@@H](O)[C@@]34OC5(C)OC67CC(C)(C(O)[C@]6(O)[C@@H](O)[C@]3(O5)C12)[C@H](CC(=O)O)[C@]74C (stereo partly drawn),93.3%
19,CC(=O)O[C@H]1C[C@@H](OC(C)=O)C(C)(C)C2C[C@@H](O)[C@]3(C)C(CC[C@@]4(C)[C@H](c5ccoc5)OC(=O)[C@H]5O[C@]543)[C@]21C (stereo partly drawn),103%
20,COc1cc(O)c2c(=O)cc(C)oc2c1CC=C(C)C,87.8%
21,O=C(CCc1ccc(O)cc1)c1c(O)cc(O)cc1O[C@@H]1OC(CO)[C@@H](O)[C@@H](O)C1O (stereo partly drawn),104%
22,COC(=O)c1c(C)cc(OC)cc1O,94.6%
23,Cn1c(=O)[nH]c(=O)c2[nH]cnc21,110%
24,O=c1c(O)c(-c2ccc(O)c(O)c2)oc2c(O[C@@H]3O[C@H](CO)[C@@H](O)[C@H](O)[C@H]3O)c(O)cc(O)c12,91.3%
25,O=C(O)c1ccc2c(c1)nc(Nc1cccc(Cl)c1)c1ccncc12 [cx-4945 (Silmitasertib)],80.5%
26,CC(=O)C1=C(O)C=C2Oc3c(C(C)=O)c(O)c(C)c(O)c3C2(C)C1=O (stereo in doubt),113%

row,SMILES,cell viability
1,C[C@@H](Oc1cc(-n2cnc3ccc(CN4CCN(C)CC4)cc32)sc1C(N)=O)c1ccccc1C(F)(F)F,19.5%
2,CC(=O)N[C@@H](Cc1ccccc1)C(=O)O,100%
3,CC(C)=CCc1c(O)cc2oc(C)cc(=O)c2c1O,94.1%
4,C[C@H](CCC(=O)O)[C@H]1CC[C@H]2[C@@H]3[C@H](O)C[C@@H]4C[C@H](O)CC[C@]4(C)[C@H]3C[C@H](O)[C@]12C,100%
5,CC1(C)C(=O)C=CC2(C)C1C=CC1(C)C2CCC2(C)C(c3ccoc3)OC(=O)C3OC312 (stereo not drawn),86.9%
6,CCOC(=O)Nc1nc2ccccc2[nH]1,103%
7,COC(=O)C(C)c1ccc(C(=O)c2cccs2)cc1 (stereo not drawn),103%
8,COC(=O)Nc1nc2cc([S+]([O-])c3ccccc3)ccc2[nH]1 (stereo not drawn),50.5%
9,COC(=O)Nc1nc2cc(C(=O)c3ccccc3)ccc2[nH]1,16.8%
10,COC(=O)Nc1nc2cc(C(=O)c3cccs3)ccc2[nH]1 [Nocodazole],13.3%
11,CC(=O)Oc1ccc2c(c1OC(C)=O)OCC1(O)Cc3c(cc(OC(C)=O)c(OC(C)=O)c3OC(C)=O)C21 (stereo not drawn),108%
12,COc1cc2ncnc(-n3nc(-c4ccccn4)nc3N)c2cc1OC,67%
13,O=c1cc(-c2ccccc2)oc2cccc(O)c12,119%
14,CC(C)c1c(O)c(-c2cc3c(c(C(C)C)c2O)CCC2C(C)(C)CCC[C@]32C)cc2c1CCC1C(C)(C)CCC[C@]21C (stereo partly drawn),87.3%
15,COC(=O)C[C@H]1C(C)(C)C(=O)[C@@H]2CC3=C4CC(=O)O[C@@H](c5ccoc5)[C@]4(C)CC[C@@H]3[C@@]1(C)C2=O,99.2%
16,C=C1CCC2C(CC2(C)C)C(=O)CCC1O (stereo not drawn),104%
17,CC1(C)C2CC(=O)O[C@@]3(C)C4=CC(=O)O[C@@H](c5ccoc5)[C@]4(C)CCC3[C@@]2(C)C=C[C@H]1O (stereo partly drawn),95.9%
18,Cn1cncc1[C@@](N)(c1ccc(Cl)cc1)c1ccc2c(c1)c(-c1cccc(Cl)c1)cc(=O)n2C [Tipifarnib (Zarnestra)],36.5%
19,CO[C@@]12[C@H](COC(N)=O)C3=C(C(=O)C(C)=C(N)C3=O)N1C[C@@H]1N[C@@H]12,13%
20,C=CCc1ccc(OC(=O)c2ccccc2)c(OC)c1,95.6%
21,O=c1c2cc(O)c(O)cc2oc2cc(O)c([C@@H]3O[C@H](CO)[C@@H](O)[C@H](O)[C@H]3O)c(O)c12,96.4%
22,CC1(C)C(=O)[C@H]2C[C@]3(O)C4=CC(=O)O[C@@H](c5ccoc5)[C@@]4(C)CCC3[C@](C)(C2=O)[C@H]1CC(=O)O (stereo partly drawn),95.4%
23,CCOC(=O)c1c(C)cc(OC)cc1O,95.3%
24,Nc1ccc(S(=O)(=O)Nc2ccccn2)cc1,100%
25,COc1cnc(NS(=O)(=O)c2ccc(N)cc2)nc1,100%
26,COc1ccc(S(=O)(=O)Nc2cccnc2Nc2ccc(O)cc2)cc1,49.4%
